This passage reports binding signal results from publication PMC7862700, “An all-to-all approach to the identification of sequence-specific readers for epigenetic DNA modifications on cytosine”.

Assay in all cases: DAPPL (digital affinity profiling via proximity ligation, sequencing); 10 mM Tris-HCl pH 7.5, 50 mM NaCl, 1 mM DTT, 4% glycerol, room temperature, 30 min; GST-TFs on glutathione beads, 16-mer random dsDNA library, 0.1% formaldehyde crosslink after washing; high values mean tight binding
In one assay the target is T1, FLI1 (Homo sapiens, UniProt Q01543 1-452).
T1 sequence: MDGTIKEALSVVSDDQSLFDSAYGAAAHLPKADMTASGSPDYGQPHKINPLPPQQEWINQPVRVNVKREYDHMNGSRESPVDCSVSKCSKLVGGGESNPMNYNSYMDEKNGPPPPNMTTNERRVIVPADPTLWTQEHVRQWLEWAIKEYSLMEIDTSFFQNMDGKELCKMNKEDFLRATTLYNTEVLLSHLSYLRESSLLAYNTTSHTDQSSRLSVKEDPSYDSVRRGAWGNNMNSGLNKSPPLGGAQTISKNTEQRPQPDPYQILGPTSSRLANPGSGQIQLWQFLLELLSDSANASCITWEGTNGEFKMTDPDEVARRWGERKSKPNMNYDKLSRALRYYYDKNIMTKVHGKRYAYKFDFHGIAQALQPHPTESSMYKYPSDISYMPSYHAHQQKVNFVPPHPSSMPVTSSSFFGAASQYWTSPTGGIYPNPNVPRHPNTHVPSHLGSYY
Conditions: protein: recombinant; tags: N-terminal GST; dsDNA, one strand shown. The method, boiled down: (§1)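 Beads coated with glutathione captured GST-fused human transcription factors that had been expressed in yeast, and the factors were then given DNA barcodes and pooled with a tag-only sample. The pools were incubated with 200 nmole of a random double-stranded 16-mer DNA library in Tris/NaCl/DTT/glycerol buffer for 30 min at room temperature, washed, crosslinked with 0.1% formaldehyde and proximity-ligated with BsaI/T4 ligase at 37 °C for 1 h. PCR amplification and Illumina NextSeq500 sequencing came last. Binding signal is each hexamer's read frequency for a factor divided by its frequency for the tag-only sample.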

Another assay addresses T2, GABPA (Homo sapiens, UniProt Q06546 1-454).
T2 sequence: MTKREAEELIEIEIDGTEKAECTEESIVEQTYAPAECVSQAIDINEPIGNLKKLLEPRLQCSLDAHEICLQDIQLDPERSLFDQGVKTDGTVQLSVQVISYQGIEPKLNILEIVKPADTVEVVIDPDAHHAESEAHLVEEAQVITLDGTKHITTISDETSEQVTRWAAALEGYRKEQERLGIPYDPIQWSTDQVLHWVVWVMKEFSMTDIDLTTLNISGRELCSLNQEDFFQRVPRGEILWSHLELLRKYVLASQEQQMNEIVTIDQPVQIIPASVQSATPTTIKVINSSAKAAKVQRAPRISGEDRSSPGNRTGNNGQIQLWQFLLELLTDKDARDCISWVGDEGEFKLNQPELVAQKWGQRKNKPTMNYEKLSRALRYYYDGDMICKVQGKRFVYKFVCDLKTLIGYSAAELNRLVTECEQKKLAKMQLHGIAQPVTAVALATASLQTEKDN
Conditions: protein: recombinant; tags: N-terminal GST; dsDNA, one strand shown. The gist of the method:
as §1

For a further assay, the target named is T3, ERG (Homo sapiens, UniProt P11308 1-479).
T3 sequence: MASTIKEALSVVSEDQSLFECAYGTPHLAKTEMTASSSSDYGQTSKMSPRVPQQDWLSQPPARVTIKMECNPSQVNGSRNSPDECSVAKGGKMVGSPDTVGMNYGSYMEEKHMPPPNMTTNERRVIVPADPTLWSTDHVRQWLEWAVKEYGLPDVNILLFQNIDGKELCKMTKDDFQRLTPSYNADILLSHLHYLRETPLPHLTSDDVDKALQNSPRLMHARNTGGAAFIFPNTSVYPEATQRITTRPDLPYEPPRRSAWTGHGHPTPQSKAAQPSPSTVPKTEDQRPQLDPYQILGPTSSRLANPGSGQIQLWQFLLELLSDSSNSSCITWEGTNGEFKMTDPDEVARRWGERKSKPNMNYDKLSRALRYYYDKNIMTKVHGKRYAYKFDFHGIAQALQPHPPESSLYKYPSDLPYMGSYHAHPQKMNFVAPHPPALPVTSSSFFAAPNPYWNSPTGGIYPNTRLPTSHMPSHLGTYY
The following applies: protein: recombinant; tags: N-terminal GST; dsDNA, one strand shown. The method, boiled down: as §1

The next assay has as its target ELF1 (Homo sapiens, UniProt P32519 1-619). Conditions: protein: recombinant; tags: N-terminal GST; dsDNA, one strand shown. The method, boiled down:
as §1

In another assay the target is T4, EHF (Homo sapiens, UniProt Q9NZC4 1-300).
T4 sequence: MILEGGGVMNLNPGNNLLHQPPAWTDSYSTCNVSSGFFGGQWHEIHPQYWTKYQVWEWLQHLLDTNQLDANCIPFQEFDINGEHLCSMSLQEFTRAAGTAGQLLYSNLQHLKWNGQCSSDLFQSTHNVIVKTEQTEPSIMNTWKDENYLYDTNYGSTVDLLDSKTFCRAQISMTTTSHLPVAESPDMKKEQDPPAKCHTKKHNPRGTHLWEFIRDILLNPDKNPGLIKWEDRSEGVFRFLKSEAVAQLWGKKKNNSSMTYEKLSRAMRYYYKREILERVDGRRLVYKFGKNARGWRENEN
The following applies: protein: recombinant; tags: N-terminal GST; dsDNA, one strand shown. The method, boiled down:
as §1

The target in a further assay is SPI1 (Homo sapiens, UniProt P17947 1-270). The following applies: protein: recombinant; tags: N-terminal GST; dsDNA, one strand shown. The gist of the method:
as §1

The target in a further assay is SPIB (Homo sapiens, UniProt Q01892 1-262). Conditions: protein: recombinant; tags: N-terminal GST; dsDNA, one strand shown. The gist of the method: as §1
Chain of SPIB (Q01892 whole entry): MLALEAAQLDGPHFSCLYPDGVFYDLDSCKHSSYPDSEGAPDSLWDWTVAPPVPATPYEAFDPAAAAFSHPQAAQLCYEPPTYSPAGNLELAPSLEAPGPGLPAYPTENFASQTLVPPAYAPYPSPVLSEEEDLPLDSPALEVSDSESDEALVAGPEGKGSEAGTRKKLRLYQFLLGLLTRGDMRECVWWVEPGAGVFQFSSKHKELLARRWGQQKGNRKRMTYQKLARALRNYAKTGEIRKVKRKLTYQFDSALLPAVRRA
Another assay has as its target T5, FEV (Homo sapiens, UniProt Q99581 1-238).
T5 sequence: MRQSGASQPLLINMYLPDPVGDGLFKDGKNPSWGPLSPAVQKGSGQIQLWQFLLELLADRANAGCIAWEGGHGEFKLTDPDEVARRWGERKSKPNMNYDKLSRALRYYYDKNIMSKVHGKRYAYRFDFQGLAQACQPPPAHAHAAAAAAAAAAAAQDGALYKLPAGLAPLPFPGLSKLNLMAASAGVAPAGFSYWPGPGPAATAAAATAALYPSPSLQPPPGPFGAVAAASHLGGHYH
The following applies: protein: recombinant; tags: N-terminal GST; dsDNA, one strand shown. The gist of the method: as §1

In the next assay the target is ETV5 (Homo sapiens, UniProt P41161 1-510). Conditions: protein: recombinant; tags: N-terminal GST; dsDNA, one strand shown. The gist of the method: as §1
Chain of ETV5 (P41161 whole entry): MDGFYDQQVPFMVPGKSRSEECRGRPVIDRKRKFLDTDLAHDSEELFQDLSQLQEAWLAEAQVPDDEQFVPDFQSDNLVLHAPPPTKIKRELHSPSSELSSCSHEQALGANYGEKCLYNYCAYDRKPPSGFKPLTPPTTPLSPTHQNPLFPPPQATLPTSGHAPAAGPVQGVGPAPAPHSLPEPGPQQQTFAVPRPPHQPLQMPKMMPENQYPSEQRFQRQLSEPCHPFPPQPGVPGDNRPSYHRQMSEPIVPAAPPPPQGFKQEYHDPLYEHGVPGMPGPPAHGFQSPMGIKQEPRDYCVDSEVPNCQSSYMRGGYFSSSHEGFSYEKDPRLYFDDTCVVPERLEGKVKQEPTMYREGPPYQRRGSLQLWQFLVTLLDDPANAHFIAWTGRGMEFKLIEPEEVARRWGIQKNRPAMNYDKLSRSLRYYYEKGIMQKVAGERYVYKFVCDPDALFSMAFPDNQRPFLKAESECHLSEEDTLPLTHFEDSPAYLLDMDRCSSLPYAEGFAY
Another assay deals with HSF1 (Homo sapiens, UniProt Q00613 1-529). The following applies: protein: recombinant; tags: N-terminal GST; chain copies: 3; dsDNA, one strand shown. The method, boiled down: as §1
Chain of HSF1 (Q00613 whole entry): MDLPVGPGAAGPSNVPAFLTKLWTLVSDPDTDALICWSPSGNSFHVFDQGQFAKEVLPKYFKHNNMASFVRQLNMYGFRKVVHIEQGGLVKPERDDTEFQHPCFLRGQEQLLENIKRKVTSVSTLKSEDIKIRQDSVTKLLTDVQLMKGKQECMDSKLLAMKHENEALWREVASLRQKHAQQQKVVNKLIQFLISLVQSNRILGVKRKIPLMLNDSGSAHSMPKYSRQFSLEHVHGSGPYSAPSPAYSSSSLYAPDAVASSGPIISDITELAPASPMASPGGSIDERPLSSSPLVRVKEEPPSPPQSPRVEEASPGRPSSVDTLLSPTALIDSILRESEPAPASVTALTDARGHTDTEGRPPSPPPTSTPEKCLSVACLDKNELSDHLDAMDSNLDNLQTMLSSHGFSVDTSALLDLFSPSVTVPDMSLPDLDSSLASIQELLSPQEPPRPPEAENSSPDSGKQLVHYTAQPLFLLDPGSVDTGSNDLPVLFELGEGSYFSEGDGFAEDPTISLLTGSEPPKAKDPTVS
The next assay addresses T6, SPIC (Homo sapiens, UniProt Q8N5J4 1-248).
T6 sequence: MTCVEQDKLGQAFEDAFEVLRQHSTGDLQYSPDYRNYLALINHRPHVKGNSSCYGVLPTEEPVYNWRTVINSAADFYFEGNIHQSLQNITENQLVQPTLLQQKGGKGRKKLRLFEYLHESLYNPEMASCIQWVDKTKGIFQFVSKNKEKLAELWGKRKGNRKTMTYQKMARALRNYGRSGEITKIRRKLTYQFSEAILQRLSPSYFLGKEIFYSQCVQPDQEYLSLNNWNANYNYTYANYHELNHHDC
The following applies: protein: recombinant; tags: N-terminal GST; dsDNA, one strand shown. The gist of the method: as §1

The target of another assay is ELF4 (Homo sapiens, UniProt Q99607 1-663). The following applies: protein: recombinant; tags: N-terminal GST; dsDNA, one strand shown. The method, boiled down: as §1
Chain of ELF4 (Q99607 whole entry): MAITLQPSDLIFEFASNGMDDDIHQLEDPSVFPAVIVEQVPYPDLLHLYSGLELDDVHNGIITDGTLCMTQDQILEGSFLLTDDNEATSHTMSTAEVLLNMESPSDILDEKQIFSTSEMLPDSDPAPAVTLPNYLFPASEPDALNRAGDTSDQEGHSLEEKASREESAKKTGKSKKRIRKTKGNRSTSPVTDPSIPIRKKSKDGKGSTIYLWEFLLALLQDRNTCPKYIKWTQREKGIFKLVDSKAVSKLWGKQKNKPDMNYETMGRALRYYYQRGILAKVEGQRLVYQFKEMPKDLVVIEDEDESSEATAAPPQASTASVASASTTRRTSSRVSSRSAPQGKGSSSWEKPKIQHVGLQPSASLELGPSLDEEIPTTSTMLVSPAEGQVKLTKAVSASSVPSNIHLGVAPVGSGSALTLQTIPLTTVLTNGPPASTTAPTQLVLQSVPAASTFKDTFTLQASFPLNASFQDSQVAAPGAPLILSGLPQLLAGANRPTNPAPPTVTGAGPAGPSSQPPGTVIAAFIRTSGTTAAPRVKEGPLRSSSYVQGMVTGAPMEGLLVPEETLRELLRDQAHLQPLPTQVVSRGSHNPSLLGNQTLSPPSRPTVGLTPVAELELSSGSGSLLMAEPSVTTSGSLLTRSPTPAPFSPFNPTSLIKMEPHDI
A further assay deals with T7, ELK4 (Homo sapiens, UniProt P28324-2 1-405).
T7 sequence: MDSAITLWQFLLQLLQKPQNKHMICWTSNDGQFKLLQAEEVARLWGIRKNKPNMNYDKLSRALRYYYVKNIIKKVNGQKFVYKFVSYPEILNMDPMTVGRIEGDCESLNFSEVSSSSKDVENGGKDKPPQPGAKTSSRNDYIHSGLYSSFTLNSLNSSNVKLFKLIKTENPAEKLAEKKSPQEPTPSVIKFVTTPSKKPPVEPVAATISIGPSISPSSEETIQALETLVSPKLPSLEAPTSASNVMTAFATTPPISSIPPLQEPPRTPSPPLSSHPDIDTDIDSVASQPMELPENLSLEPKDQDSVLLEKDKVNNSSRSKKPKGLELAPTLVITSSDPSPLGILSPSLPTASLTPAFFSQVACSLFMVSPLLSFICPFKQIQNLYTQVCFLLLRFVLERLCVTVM
The following applies: protein: recombinant; tags: N-terminal GST; dsDNA, one strand shown. The gist of the method:
as §1

The target of another assay is T8, ETV2 (Homo sapiens, UniProt O00321 1-342).
T8 sequence: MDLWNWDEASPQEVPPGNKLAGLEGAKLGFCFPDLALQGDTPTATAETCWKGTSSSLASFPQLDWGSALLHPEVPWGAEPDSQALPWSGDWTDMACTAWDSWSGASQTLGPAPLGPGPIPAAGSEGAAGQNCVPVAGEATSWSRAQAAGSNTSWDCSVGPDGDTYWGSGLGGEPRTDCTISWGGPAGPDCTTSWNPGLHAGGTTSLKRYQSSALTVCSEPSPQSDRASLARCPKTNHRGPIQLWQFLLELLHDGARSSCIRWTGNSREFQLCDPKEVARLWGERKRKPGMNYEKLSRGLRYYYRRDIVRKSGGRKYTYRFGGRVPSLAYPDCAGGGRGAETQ
Conditions: protein: recombinant; tags: N-terminal GST; dsDNA, one strand shown. The gist of the method: as §1

The target of another assay is T9, ELF3 (Homo sapiens, UniProt P78545 1-371).
T9 sequence: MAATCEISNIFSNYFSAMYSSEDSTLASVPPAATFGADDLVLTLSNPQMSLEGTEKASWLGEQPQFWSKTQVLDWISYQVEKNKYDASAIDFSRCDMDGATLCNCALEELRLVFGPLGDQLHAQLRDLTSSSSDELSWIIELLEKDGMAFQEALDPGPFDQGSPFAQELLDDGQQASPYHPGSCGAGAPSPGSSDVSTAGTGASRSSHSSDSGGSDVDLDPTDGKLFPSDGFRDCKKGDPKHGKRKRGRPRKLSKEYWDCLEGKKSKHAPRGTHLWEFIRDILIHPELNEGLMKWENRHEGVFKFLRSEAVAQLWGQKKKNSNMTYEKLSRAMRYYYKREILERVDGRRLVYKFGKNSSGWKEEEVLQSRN
Conditions: protein: recombinant; tags: N-terminal GST; dsDNA, one strand shown. The method, boiled down:
as §1

The target in the next assay is CRX (Homo sapiens, UniProt O43186 1-299). The following applies: protein: recombinant; tags: N-terminal GST; dsDNA, one strand shown. The gist of the method: as §1
Chain of CRX (O43186 whole entry): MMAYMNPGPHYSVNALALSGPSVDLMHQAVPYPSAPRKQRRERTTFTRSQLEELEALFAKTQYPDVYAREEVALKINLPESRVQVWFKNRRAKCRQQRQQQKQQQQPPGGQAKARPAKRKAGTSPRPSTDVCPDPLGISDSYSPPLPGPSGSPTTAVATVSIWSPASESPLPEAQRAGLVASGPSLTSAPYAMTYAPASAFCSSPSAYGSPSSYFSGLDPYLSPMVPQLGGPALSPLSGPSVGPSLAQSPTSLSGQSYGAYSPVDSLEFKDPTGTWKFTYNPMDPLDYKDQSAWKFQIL
For another assay, the target named is ETV1 (Homo sapiens, UniProt P50549 1-477). Conditions: protein: recombinant; tags: N-terminal GST; dsDNA, one strand shown. The method, boiled down:
as §1

The target in another assay is T10, ELK3 (Homo sapiens, UniProt P41970 1-407).
T10 sequence: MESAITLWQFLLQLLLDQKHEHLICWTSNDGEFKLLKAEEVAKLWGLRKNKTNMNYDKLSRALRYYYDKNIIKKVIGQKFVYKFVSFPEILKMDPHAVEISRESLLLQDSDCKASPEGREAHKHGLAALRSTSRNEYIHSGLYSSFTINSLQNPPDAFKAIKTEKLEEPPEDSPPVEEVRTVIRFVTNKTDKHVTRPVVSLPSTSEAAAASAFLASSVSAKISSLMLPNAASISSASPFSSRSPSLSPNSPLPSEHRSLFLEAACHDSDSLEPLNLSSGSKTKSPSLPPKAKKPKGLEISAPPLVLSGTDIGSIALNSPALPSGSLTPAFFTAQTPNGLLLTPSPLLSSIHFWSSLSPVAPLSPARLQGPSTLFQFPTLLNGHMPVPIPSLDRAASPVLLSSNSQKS
Conditions: protein: recombinant; tags: N-terminal GST; dsDNA, one strand shown. The gist of the method:
as §1

Chain of ETV1 (P50549 whole entry): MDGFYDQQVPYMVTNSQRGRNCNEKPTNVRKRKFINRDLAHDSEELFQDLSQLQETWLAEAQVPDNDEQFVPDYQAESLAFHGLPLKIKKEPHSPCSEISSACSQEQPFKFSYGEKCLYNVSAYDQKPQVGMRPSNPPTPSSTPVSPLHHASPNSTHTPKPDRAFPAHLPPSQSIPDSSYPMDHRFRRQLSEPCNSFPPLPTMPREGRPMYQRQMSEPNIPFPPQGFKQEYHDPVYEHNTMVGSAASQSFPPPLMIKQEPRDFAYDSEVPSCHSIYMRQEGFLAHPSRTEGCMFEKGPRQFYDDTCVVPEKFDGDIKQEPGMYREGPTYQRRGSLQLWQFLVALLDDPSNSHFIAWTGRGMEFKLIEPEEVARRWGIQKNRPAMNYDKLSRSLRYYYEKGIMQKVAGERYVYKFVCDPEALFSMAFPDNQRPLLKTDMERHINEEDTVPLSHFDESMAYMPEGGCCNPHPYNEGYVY
Chain of ELF1 (P32519 whole entry): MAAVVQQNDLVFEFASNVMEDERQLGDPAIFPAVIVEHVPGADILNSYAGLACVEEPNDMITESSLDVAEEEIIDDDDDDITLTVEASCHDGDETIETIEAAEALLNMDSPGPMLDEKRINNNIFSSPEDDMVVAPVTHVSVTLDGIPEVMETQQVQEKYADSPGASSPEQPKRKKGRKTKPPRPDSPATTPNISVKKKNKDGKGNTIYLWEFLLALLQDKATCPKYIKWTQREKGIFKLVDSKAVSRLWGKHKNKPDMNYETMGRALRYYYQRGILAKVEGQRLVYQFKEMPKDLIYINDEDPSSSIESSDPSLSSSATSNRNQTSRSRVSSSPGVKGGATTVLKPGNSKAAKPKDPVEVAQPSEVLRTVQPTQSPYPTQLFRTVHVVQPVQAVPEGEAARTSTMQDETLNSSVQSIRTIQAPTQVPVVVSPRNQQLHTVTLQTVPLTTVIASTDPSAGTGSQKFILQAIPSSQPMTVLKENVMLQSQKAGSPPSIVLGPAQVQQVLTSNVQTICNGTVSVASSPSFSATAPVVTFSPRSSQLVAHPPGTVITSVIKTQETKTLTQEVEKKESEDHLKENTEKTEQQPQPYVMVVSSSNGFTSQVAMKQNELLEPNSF

Turning to TTTGAG, the binding signal in the assay with FLI1 was 1.13 fold enrichment (6-mer frequency, TF over GST control); in the assay with GABPA, 1.28 fold enrichment (6-mer frequency, TF over GST control); with ERG, 1.05 fold enrichment (6-mer frequency, TF over GST control); in the assay with ELF1, 1.13 fold enrichment (6-mer frequency, TF over GST control); with EHF, 1.09 fold enrichment (6-mer frequency, TF over GST control); with SPI1, 1.16 fold enrichment (6-mer frequency, TF over GST control). Further, the binding signal is 1.12 fold enrichment (6-mer frequency, TF over GST control) with SPIB; 1.03 fold enrichment (6-mer frequency, TF over GST control) with FEV; 1.02 fold enrichment (6-mer frequency, TF over GST control) in the assay with ETV5; 1.1 fold enrichment (6-mer frequency, TF over GST control) with HSF1; 1.36 fold enrichment (6-mer frequency, TF over GST control) with SPIC; 1.02 fold enrichment (6-mer frequency, TF over GST control) with ELF4. The binding signal was 1.23 fold enrichment (6-mer frequency, TF over GST control) in the assay with ELK4; 1.04 fold enrichment (6-mer frequency, TF over GST control) in the assay with ETV2; 1.08 fold enrichment (6-mer frequency, TF over GST control) with ELF3; 1.23 fold enrichment (6-mer frequency, TF over GST control) with CRX; 1.14 fold enrichment (6-mer frequency, TF over GST control) with ETV1.
Consider TAGTAA, for which the binding signal is 1.13 fold enrichment (6-mer frequency, TF over GST control) with FLI1; 1.03 fold enrichment (6-mer frequency, TF over GST control) with GABPA; 1.08 fold enrichment (6-mer frequency, TF over GST control) with ELF1; 1.03 fold enrichment (6-mer frequency, TF over GST control) in the assay with EHF; 1.02 fold enrichment (6-mer frequency, TF over GST control) with SPI1; 1.07 fold enrichment (6-mer frequency, TF over GST control) in the assay with SPIB. The binding signal with ELK3 was 1.13 fold enrichment (6-mer frequency, TF over GST control); with ETV5, 1.05 fold enrichment (6-mer frequency, TF over GST control); with HSF1 it was 1.54 fold enrichment (6-mer frequency, TF over GST control); with SPIC, 1.07 fold enrichment (6-mer frequency, TF over GST control); with ELF4, 1.05 fold enrichment (6-mer frequency, TF over GST control); in the assay with ELK4 it was 1.04 fold enrichment (6-mer frequency, TF over GST control). The binding signal was 1.12 fold enrichment (6-mer frequency, TF over GST control) in the assay with ETV2; 1.06 fold enrichment (6-mer frequency, TF over GST control) with ELF3; 1.59 fold enrichment (6-mer frequency, TF over GST control) with CRX; 1.07 fold enrichment (6-mer frequency, TF over GST control) with ETV1.
